Hits are enriched below; roughly 6.8% of the tested compounds scored in any of these assays.
NADH enzymes: inhibition of NAD/NADH coupling enzymes, library profiling; coupled PK/LDH NADH assays, four targets; AID 774; 65,000 tested, 0.02% active; IC50, µM (highest dose often 10 µM), without a hit: at the highest dose inhibition;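 active = single-dose screening hits from any of four coupled enzyme assays that gave an IC50 when retested across doses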;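 note: the DPM-DC format reads NADH fluorescence rather than 340 nm absorbance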
MK inhibit: inhibitors of Streptococcus pneumoniae mevalonate kinase; purified MK, PK/LDH-coupled NADH absorbance 340 nm; inhibition, % at 10 µM; 65,000 tested, 0.48% active; AID 555;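 active = ranked among the strongest by inhibition in the single 10 µM screen, a fixed top-ranked set picked for dose follow-up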
PMK inhibit: blocks S. pneumoniae phosphomevalonate kinase; purified PMK, PK/LDH-coupled NADH absorbance 340 nm; 65,000 tested, 0.49% active; AID 539; inhibition, % at 10 µM;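 active = top-ranked compounds by inhibition in the single 10 µM screen, taking a fixed number of the strongest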;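 note: 0% = full reaction with DMSO carrier and 100% = background rate without enzyme reaction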
Spn DPM-DC inh: inhibitors of Streptococcus pneumoniae diphosphomevalonate decarboxylase; purified DPM-DC, PK/LDH coupled NADH fluorescence; calls only at 10 µM; 65,000 tested, 0.49% active;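 active = the 320 compounds with the highest percent inhibition in the single-dose primary screen, excluding strongly autofluorescent ones, cut at about 32% in these data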;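 note: kinetic rate of NADH fluorescence loss reporting ADP formed by the decarboxylase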
Autofluor 339: intrinsic fluorescence of library compounds, ex339/em460 – biochemical, MLSMR library, data from DPM-DC assay, artefact control, profiling panel | 65,000 tested, 5.5% active | fluorescence fold increase at 10 µM | AID 709 | compound autofluorescence, ex339/em460 nm, NADH buffer; active compounds read high; 1 = no-compound wells, NADH background;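 active = at 10 µM, mean starting fluorescence two-fold or more over control wells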;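 note: signal is the first read of a kinetic run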
Abs 340nm: compounds absorbing at 340 nm; fold change at 10 µM; compound absorbance at 340 nm, fold over control; AID 708; 65,000 tested, under 10 active;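 active = at 10 µM dose, initial 340 nm absorbance at least 2 fold that of control wells; inactive = change under 2 fold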;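 note: initial absorbance extrapolated from kinetic A340 decline of NADH oxidation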
Active calls of the source: *; i = inactive; / = not tested or not shown; + = active, no number; [ ] = dose if it differs, or a comment.

SMILES | NADH enzymes | MK inhibit | PMK inhibit | Spn DPM-DC inh | Autofluor 339 | Abs 340nm
COc1ccc(-c2cn3cc(C)ccc3n2)cc1OC | 2.0% | 0.0 | 0.0 | / | 2.48* | 1.03
COc1ccc(-c2nnc3sc(COc4ccccc4)nn23)cc1 | 3.0% | 0.0 | 10.0 | i | 1.12 | 1.01
O=C(c1ccc(N2CCOCC2)nc1)N1CCOCC1 | 2.0% | 0.0 | 7.0 | i | 1.1 | 1.02
COC(=O)c1ccc2ccn(CC(=O)NC(C)C)c2c1 | 4.0% | 8.0 | 0.0 | / | 2.06* | 1.05
CCN(CC)CCNc1nc(-c2ccco2)c2c(c1C#N)CC(C)(C)OC2 | 3.0% | 0.0 | 6.0 | / | 2.33* | 1.06
C/C=C/Cn1c(N(C)Cc2ccccc2)nc2c1c(=O)[nH]c(=O)n2C | 16.0% | 0.0 | 11.0 | + | 0.54 | 1.05
Cc1ccc(CNC(=O)c2cn(C3CCCC3)c(=O)c3c2c2ccccc2n3C)o1 | 11.0% | 2.0 | 19.0 | / | 2.12* | 1.05
CCOC(=O)N1CCN(C(=O)c2cn(CCOC)c(=O)c3c2c2ccccc2n3C)CC1 | 8.0% | 7.0 | 9.0 | / | 4.33* | 1.06
CC(C)C(=O)Nc1nnc(-c2ccccc2)o1 | 12.0% | 17.0 | 13.0 | i | 1.09 | 1.06
CC(C)CC(NC(=O)C(NC(=O)OC(C)(C)C)C(C)C)C(=O)N1CCCC1C(N)=O (configuration not stated) | 4.0% | 4.0 | 9.0 | i | 1.13 | 1.02
Cc1cccn2c(=O)c3cc(C(=O)NCCCn4ccnc4)n(C)c3nc12 | 13.0% | 12.0 | 13.0 | / | 4.97* | 1.11
O=C1CC(Cc2ccccc2)C(=O)N1CCCn1ccnc1 (configuration not stated) | 3.0% | i | i | i | 0.68 | 1.08
COc1cccc(Cn2nnc(C(=O)NCc3ccccc3Cl)c2N)c1 | 3.0% | 2.0 | 6.0 | i | 1.04 | 1.05
Nc1c(C(=O)NCCN2CCOCC2)c2nc3ccccc3nc2n1-c1cccc(F)c1 | 9.0% | 11.0 | 6.0 | / | 5.13* | 1.08
COCCn1c(-c2ccc(Cl)cc2)cnc1SCC(=O)NCc1cccs1 | 3.0% | 1.0 | 7.0 | i | 1.1 | 1
COc1nc(Nc2ccc(-c3nc4ccccc4o3)cc2)nc(N2CCOCC2)n1 | 4.0% | 8.0 | 0.0 | / | 3.68* | 1.1
O=C(COc1ccc(S(=O)(=O)NC2CCCCC2)cc1)NCc1ccccn1 | 5.0% | 10.0 | 6.0 | i | 1 | 1.01
CCCn1c(SCC(=O)Nc2cccc(C)n2)nnc1-c1ccco1 | 3.0% | 8.0 | 2.0 | i | 1.08 | 1.02
C=CCn1c(SCC(=O)c2ccc(NS(=O)(=O)c3ccccc3)cc2)nnc1-c1cccs1 | 2.0% | 5.0 | 0.0 | i | 1.04 | 1.14
COc1ccccc1-c1nnc(NC(=O)OCC(C)C)s1 | 9.0% | 8.0 | 12.0 | i | 1.45 | 1.02
CC(=O)c1cccc(S(=O)(=O)N2CCN(c3nc4cc(C)cc(C)c4cc3C#N)CC2)c1 | 0.0% | 1.0 | 0.0 | i | 2.23* | 1.09
Cc1ccc(NC2c3ncccc3C(=O)N2c2ccccc2C)cc1C (configuration not stated) | 35.0% | 83.0* | 23.0 | i | 1.19 | 1.09
CC(C)c1nc(NCC2CCCO2)c(C#N)c2c1COC(C)(C)C2 (configuration not stated) | 3.0% | 2.0 | 6.0 | +[fluoresces] | 2.4* | 0.99
CCn1c(SCC(=O)NC2CCCCC2)nnc1-c1cccs1 | 7.0% | 11.0 | 10.0 | i | 1.09 | 0.98
CC1CCN(S(=O)(=O)c2ccc(NC(=O)CN3CCN(C)CC3)cc2)CC1 | 20.0% | 48.0* | 13.0 | i | 1.13 | 1.03
SMILES | NADH enzymes | MK inhibit | PMK inhibit | Spn DPM-DC inh | Autofluor 339 | Abs 340nm
CC1CN(c2oc(-c3ccccc3Cl)nc2C#N)CC(C)O1 (configuration not stated) | 8.0% | 6.0 | 2.0 | i | 1.76 | 1.05
CCc1cc2c(=O)c(-c3nc4ccccc4[nH]3)coc2c(CN2CCCC(C)C2)c1O (configuration not stated) | 8.0% | 9.0 | 14.0 | i | 1.15 | 1.05
COc1ccc(-c2nnn(CCc3nn[nH]n3)n2)cc1OC | 1.0% | 0.0 | 7.0 | i | 1.06 | 0.98
Cn1cnc2c(sc3nc(N4CCOCC4)c4c(c32)CC(C)(C)OC4)c1=O | 11.0% | 11.0 | 10.0 | / | 1.99 | 1.1
Cc1cc2oc(=O)cc(C)c2c(=O)o1 | 10.0% | 0.0 | 9.0 | i | 1.22 | 1.04
Cc1cc(O)c(C=Nc2cccc(Cl)c2)c(=O)o1 | 16.0% | 5.0 | 0.0 | + | 0.5 | 1.03
COc1ccc2[nH]c(=O)c(CN(Cc3ccccc3)Cc3nnnn3CC3CCCO3)cc2c1 (configuration not stated) | 13.0% | 12.0 | 10.0 | i | 2.32* | 1.05

Assay outcomes deposited in PubChem BioAssay by SRMLSC.
